Where a name gives a salt, the structure may show the parent alone. ± gives the standard deviation of the averaged measurements.
Experiments:
Molm13 = experiment: cell viability relative to DMSO control (bortezomib = 0%); higher = less growth inhibition; details: 10 nM; 72 h
Summary of the method: (§1)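 In duplicate runs, a library of 679 approved and investigational compounds in 384-well plates received acute myeloid leukemia cells at 1000 cells per well in 50 µL, with each compound at a single 10 nM dose for 72 h. CellTiter-Glo luminescence, read on an EnVision reader, served as the viability measure. Each plate was normalized by linear regression between DMSO-treated cells (100%) and positive-control-treated cells (0%).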

Mv4-11 = experiment: as above; details: 10 nM; 72 h
Summary of the method: as §1

Row | SMILES | cell viability (Molm13) [%] | cell viability (Mv4-11) [%]
1 | CCN(CC)CC(=O)Nc1c(C)cccc1C [Lidocaine Hydrochloride hydrate] | 111 ± 18 | 113 ± 8.3
2 | Clc1cnccn1 [2-Chloropyrazine] | 113 ± 6.1 | 94.5 ± 27
3 | CN(C)C(=N)NC(=N)N [Metformin hydrochloride] | 104 ± 25 | 90.48 ± 0.55
4 | CCS(=O)(=O)c1cccc(-c2cc(C(=O)NC3CCN(C)CC3)c(C)c3[nH]c4ncc(C)cc4c23)c1 | 75.1 ± 5.3 | 90.6 ± 3.5
5 | CC(C)(C)[Si](C)(C)Oc1ccc2oc(=O)c3c(c2c1)CCCN3 | 108 ± 12 | 108 ± 14
6 | O=c1cc(-c2ccccc2)oc2c(O)c(O)ccc12 [7,8-Dihydroxyflavone] | 108 ± 16 | 104 ± 4
7 | COc1cc2c(Oc3ccc(NC(=O)C4(C(=O)Nc5ccc(F)cc5)CC4)cc3F)ccnc2cc1OCCCN1CCOCC1 | 14.3 ± 2.5 | 15.8 ± 33
8 | CN1CCN(Cc2ccc(-c3cnc4[nH]cc(-c5ccc6[nH]ccc6c5)c4c3)cc2)CC1 | 109 ± 33 | 121 ± 31
9 | Cc1cc(Nc2cc(CN3CCOCC3)c3nc(C)c(Cc4ccc(Cl)cc4F)n3n2)n[nH]1 | 82.5 ± 8.9 | 113 ± 2
10 | CCCCCCCCCCCCC/C=C/[C@@H](O)[C@H](CO)N(C)C [N,N-Dimethylsphingosine] | 108 ± 20 | 115 ± 6.7
11 | Cc1cc(Nc2ncnc3ccc(NC4=NC(C)(C)CO4)cc23)ccc1Oc1ccn2ncnc2c1 [Irbinitinib(ARRY-380; ONT-380)] | 103 ± 17 | 112 ± 8.3
12 | C[C@@H](Oc1cc(-c2cnn(C3CCNCC3)c2)cnc1N)c1c(Cl)ccc(F)c1Cl | 107 ± 16 | 100 ± 20
13 | Cc1ccc(C(=O)Nc2ccc(CN3CCN(C)CC3)c(C(F)(F)F)c2)cc1C#Cc1cnc2[nH]ncc2c1 [GZD824 Dimesylate] | 4.07 ± 5.9 | -9.27 ± 10
14 | CN1C(=O)C(c2c[nH]c3ccccc23)=C(c2c[nH]c3ccccc23)C1=O [Bisindolylmaleimide V] | 124 ± 11 | 113 ± 9.1
15 | N[C@@H]1CCCN(c2c(/C=C3\SC(=O)NC3=O)cccc2-c2ccccc2)C1 | 103 ± 1.3 | 125 ± 9.2
16 | Cc1c(NC(=O)c2ccc(C(C)(C)C)cc2)cccc1-c1cn(C)c(=O)c(Nc2ccc(C(=O)N3CCOCC3)cc2)n1 | 106 ± 13 | 115 ± 8.8
17 | NC(=O)c1ccc(N(C(N)=O)c2c(F)cccc2F)nc1-c1ccc(F)cc1F | 93.7 ± 5.1 | 98.7 ± 8.1
18 | C=CC(=O)Nc1cc2c(Nc3ccc(F)c(Cl)c3)ncnc2cc1OCCCN1CCOCC1 [Canertinib (hydrochloride)] | 93.9 ± 14 | 103 ± 7.2
19 | NC(=O)c1ccc(-c2nc(-c3ccccn3)c(-c3ccc4c(c3)OCO4)[nH]2)cc1 | 105 ± 16 | 107 ± 20
20 | CN1CCN(S(=O)(=O)c2ccc(-c3cnc(N)c(C(=O)Nc4cccnc4)n3)cc2)CC1 | 95.5 ± 17 | 100 ± 0.48

Row | SMILES | cell viability (Molm13) [%] | cell viability (Mv4-11) [%]
21 | C=CCn1c(=O)c2cnc(Nc3ccc(N4CCN(C)CC4)cc3)nc2n1-c1cccc(C(C)(C)O)n1 | 93.6 ± 20 | 95.2 ± 2.1
22 | CC1(C)CC(=O)C2=C(C1)NC(=S)NC2c1cccc(O)c1 (stereo not given) [Dimethylenastron] | 91 ± 2.6 | 109 ± 4.5
23 | Oc1ccc2c(c1)OCO2 [Sesamol] | 103 ± 1.4 | 113.6 ± 0.84
24 | COc1cc2c(cc1OC)-c1[nH]nc(Nc3cccc(F)c3)c1C2 | 120 ± 23 | 116 ± 26
25 | CCCCCCCCCCCCCCCCn1cc[n+](Cc2ccccc2)c1C | 124 ± 5.5 | 111 ± 5.8
26 | COc1cc(N2CCN(C)CC2)ccc1Nc1nccc(-c2cn(C)c3cnccc23)n1 | 118 ± 3.1 | 117 ± 7
27 | Cc1c(F)cc(C(=O)NC2CC2)cc1-c1ccc(C(=O)NCC(C)(C)C)cn1 | 92.1 ± 8 | 118 ± 20
28 | CS(=O)(=O)N1CCN(Cc2cc3nc(-c4cccc5[nH]ncc45)nc(N4CCOCC4)c3s2)CC1 | 89.9 ± 12 | 106.7 ± 0.54
29 | C[C@@H]1O[C@@H](O[C@@H]2[C@@H](O)[C@H](OCCc3ccc(O)c(O)c3)O[C@H](CO)[C@H]2OC(=O)/C=C/c2ccc(O)c(O)c2)[C@H](O)[C@H](O)[C@H]1O [Verbascoside] | 89.4 ± 1.9 | 91.6 ± 5.3
30 | N#Cc1c(-c2ccccc2)cc(-c2cc(Br)ccc2O)[nH]c1=O | 125 ± 30 | 114 ± 9.7
31 | CNC(=O)c1cc(Oc2ccc(NC(=O)Nc3ccc(Cl)c(C(F)(F)F)c3)cc2)ccn1 | 45 ± 3.3 | 45.2 ± 5.3
32 | Cc1ccc(C(=O)Nc2ccc(CN3CCN(C)CC3)c(C(F)(F)F)c2)cc1C#Cc1cnc2cccnn12 | 6.99 ± 13 | 3.31 ± 4.5
33 | COc1cc(OC2CCN(C)CC2)ccc1Nc1ncc2c(n1)n(C1CCCC1)c(=O)n2C | 107 ± 7.8 | 104.1 ± 0.45
34 | CC(C)=CCC[C@](C)(O[C@@H]1O[C@H](CO[C@@H]2O[C@H](CO)[C@@H](O)[C@H](O)[C@H]2O)[C@@H](O)[C@H](O)[C@H]1O)[C@H]1CC[C@]2(C)[C@@H]1[C@H](O)C[C@@H]1[C@@]3(C)CC[C@H](O[C@@H]4O[C@H](CO)[C@@H](O)[C@H](O)[C@H]4O)C(C)(C)[C@@H]3CC[C@]12C [Gypenoside XVII] | 95.8 ± 9.3 | 102 ± 7
35 | COc1c(C)c(C(=O)c2ccc(N)c(C(=O)O)c2)n2ccccc12 | 107 ± 23 | 114 ± 7.3
36 | CNC(=O)c1ccccc1Nc1nc(Nc2ccc(N3CCOCC3)cc2OC)ncc1Cl | 90.55 ± 0.19 | 109 ± 5.5
37 | Cc1[nH]c(/C=C2\C(=O)Nc3ccccc32)c(C)c1CCC(=O)O | 107 ± 18 | 108 ± 14
38 | COc1ccc2c3n(c(=NC(=O)c4cccnc4)nc2c1OC)CCN3 | 88.7 ± 7 | 102 ± 2.9
39 | N#Cc1c(Oc2ccc(F)c(NC(=O)Cc3cccc(C(F)(F)F)c3)c2)ccc2nc(NC(=O)C3CC3)sc12 | 105 ± 12 | 114 ± 6.7
40 | COc1cc2ncnc(Nc3ccc(O)cc3)c2cc1OC | 116 ± 5 | 102 ± 7.1

Reference: the supplement of paper PMC8699584
